Reference: PubChem BioAssay AID1211 (NMMLSC, 2008)

Target: Estrogen receptor (Homo sapiens) (UniProt P03372)
Assay: ERalpha ligand binders by competition, primary screen, cell-based, Cos7 ERalpha-GFP, flow cytometry (AID 1211);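 also: 0% = DMSO vehicle wells and 100% = no E2-Alexa633 signal left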
Settings: fluorescent ligand competition, binding inhibition, at 0.1 µM, stronger effect = higher value

Chain of Estrogen receptor (Homo sapiens) (P03372 whole entry, looked up): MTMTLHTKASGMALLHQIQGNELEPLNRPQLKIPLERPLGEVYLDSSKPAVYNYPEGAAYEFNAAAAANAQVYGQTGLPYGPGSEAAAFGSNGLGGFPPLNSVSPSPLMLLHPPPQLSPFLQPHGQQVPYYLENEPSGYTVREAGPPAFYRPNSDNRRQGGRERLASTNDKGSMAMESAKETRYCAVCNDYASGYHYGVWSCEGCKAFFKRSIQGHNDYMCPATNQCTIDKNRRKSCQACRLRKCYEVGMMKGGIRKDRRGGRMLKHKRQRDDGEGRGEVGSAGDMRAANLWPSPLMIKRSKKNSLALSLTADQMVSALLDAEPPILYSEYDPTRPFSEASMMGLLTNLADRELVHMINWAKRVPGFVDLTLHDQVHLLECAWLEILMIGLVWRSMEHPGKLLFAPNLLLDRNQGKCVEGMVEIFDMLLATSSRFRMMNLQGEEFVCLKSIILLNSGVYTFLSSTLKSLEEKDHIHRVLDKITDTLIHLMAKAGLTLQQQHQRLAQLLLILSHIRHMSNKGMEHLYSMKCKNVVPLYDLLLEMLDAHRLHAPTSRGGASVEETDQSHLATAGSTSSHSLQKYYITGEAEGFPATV

Structure (SMILES) | inhibition of ligand binding
COc1cc2c(cc1OC)C(Cc1ccc(O)cc1)N(C)CC2 (stereo not drawn) | 16%
Cc1ccccc1Nc1nnc(SCC(=O)NC(=O)NCc2ccco2)s1 | 50%
O=C(NC1CCN(C(=O)N2c3ccccc3Sc3ccccc32)CC1)c1ccccc1Cl | 37%
CCc1ccc2nc(NC(=O)c3ccc4c(=O)[nH]c(CN5CCOCC5)nc4c3)sc2c1 | 9%
CCOC(=O)C1CCCN(C(=O)c2ccc(CS(=O)(=O)c3ccc(C)cc3)o2)C1 (stereo not drawn) | 6%
Oc1c(Cl)cc(Cl)cc1Sc1cc(Cl)cc(Cl)c1O | 28%
CN(c1ccccc1C(=O)O)S(=O)(=O)c1ccc2c3c(cccc13)C(=O)N2 | 12%
CCn1c(SCC(=O)Nc2cccc(F)c2)nnc1-c1cc2cc(Br)ccc2o1 | 35%
Cc1ccc2c(c1)c(=O)c1c3n2CCN(C(=O)CCl)C3CC1 (stereo not drawn) | 26%
O=C(O)C1CSC(c2coc3ccccc3c2=O)N1 (stereo not drawn) | 47%
Cc1cccc2cc(C(c3nnnn3C(C)(C)C)N(Cc3ccco3)CC3CCCO3)c(=O)[nH]c12 (stereo not drawn) | 7%
COc1ccc(C2Nc3ccccc3C(=O)N2c2ccccc2)cc1COc1ccccn1 (stereo not drawn) | 58%
O=C1c2ccccc2C(=O)N1CCCc1nc2ccccc2c(=O)n1CCCn1ccnc1 | 23%
COc1ccccc1N1CCN(C(=O)c2cc3c(s2)CCC3)CC1 | 55%
COc1cc(-c2nc3ccccn3c2/N=C/c2ccccc2)ccc1O | 11%
Nc1ccc2nc(-c3ccc(Cl)cc3)[nH]c2c1 | 30%
COc1cc(CCC(=O)OCC(=O)Nc2ncc(Cl)cc2Cl)cc(OC)c1OC | 27%
CCOC(=O)CSc1nn(C)c(=S)s1 | 38%
Brc1cc2c(cc1C1Nc3ccccc3C3C=CCC31)OCO2 (stereo not drawn) | 14%

Structure (SMILES) | inhibition of ligand binding
O=C(Nc1ccc(O)cc1C(=O)O)c1ccc2c(c1)C(=O)N(Cc1ccco1)C2=O | 86%
COc1ccc2c(c1)[nH]c1c(=O)n(N)cnc12 | 20%
c1coc(-c2nnc3sc(Cc4cccs4)nn23)c1 | 14%
O=c1cc(O)c2sc(Nc3ccc(F)cc3)nc2[nH]1 | 48%
Cc1ccc(Cc2cncc(O)c2)cc1S(=O)(=O)O | 20%
COc1ccccc1/C=c1\sc2nc(-c3ccco3)nn2c1=O | 25%
Cc1cc(-c2ccccc2)nc2cc(C(N)=O)nn12 | 5%
CCn1c(SCC(=O)c2ccc(O)c(O)c2)nnc1-c1ccccc1OC | 16%
CCc1ccc(Nc2nc(N)nc(CSc3nnnn3-c3ccccc3)n2)cc1 | 16%
O=C(COC(=O)CCC(=O)c1cccs1)NCc1ccco1 | 74%
Oc1ccc(/C=C/c2nc(-c3ccccc3O)n(-c3ccccc3)n2)cc1 | 58%
COc1ccc(-c2cn3c(C)c(C(=O)Nc4ccncc4)sc3n2)cc1 | 3%
Cc1c(C(=O)OCc2ccccc2)[nH]c2c1C(=O)CC(c1ccco1)C2 (stereo not drawn) | 24%
O=c1[nH]cnc2c1sc1nc3c(c(-c4ccc(Cl)cc4)c12)CCC3 | 9%
O=C(NCc1ccco1)c1cc2ccc(O)cc2oc1=O | 46%
COc1cccc(-c2nnc(NC(=O)Cc3cccs3)s2)c1 | 20%
Nc1ccc2nc(CN3CCOCC3)[nH]c2c1 | 41%
CC(=O)c1sc2nc(SCC(=O)N3CCCCC3)[nH]c(=O)c2c1C | 30%
CC(C)(C)c1nnc2sc(SC/C(O)=C(\C#N)c3nc4ccccc4[nH]3)nn2c1=O | 8%
